The values below come from publication PMC5540273 (PLoS ONE, 2017).

SMILES strings stand for the structures.
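Note: KINOMEscan kinase panel screen.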

In the experiment the test system is SYK. The conditions noted are these: concentration: 1 μM, replicates: in singlicate; n = 1.
As for `O=C(Nc1n[nH]c2nc(-c3nccs3)c(Br)cc12)C1CC1` [SB-742251], the “%Inh” value was 0%.
Regarding `Nc1nc(-c2nccs2)c(-c2ccnc3ccccc23)s1` [GW693542], the “%Inh” value turned out to be 24%.
Regarding `CC(C)(C)c1ccc(C(=O)Nc2cn3cc(-c4cccnc4)ccc3n2)cc1`, the “%Inh” value was 0%.
Turning to `Cn1ccc2ncnc(Oc3ccc(NC(=O)Nc4ccccc4)cc3)c21`, the “%Inh” value was determined as 12%.
With `Cl.c1ccc(-c2n[nH]cc2-c2ccnc(-c3ccc(CN4CCOCC4)cc3)c2)nc1` [GW776245] the figure was 16%; with `COc1cc2ncn(-c3cc(OCC4CCCO4)c(C(N)=O)s3)c2cc1OC` (centres unmarked) [GSK204607], 12%; with `COc1ccc(C2=C(Nc3cccc(C(=O)O)c3)C(=O)NC2=O)cc1` [SB-390765], 25%.
With `Fc1cc(Cl)ccc1Nc1ccnc2cc(-c3ccc(CN4CCCCC4)o3)ccc12` [GW560116], the “%Inh” value was 0%.
Regarding `O=c1cc(N2CCOCC2)nc2n(Cc3cccc(Cl)c3Cl)ccn12` [GSK2286295], the “%Inh” value is listed as 32%.
As to `O=C(Nc1ccccc1)Nc1cccc(Oc2ccc3nccn3n2)c1`, the “%Inh” value amounted to 12%.
As to `Nc1ncnc2[nH]c(-c3ccccc3)nc12` [AH5015], the “%Inh” value is 10%.
With `Cc1cccc(-c2nc(-c3ccc(S(C)(=O)=O)cc3)sc2-c2ccnc(NCCc3ccccc3)c2)c1`, the “%Inh” value worked out at 0%.
For `O=C(Nc1n[nH]c2cc(-c3cccc(F)c3F)ccc12)C1CC1` [SB-733894], the “%Inh” value was found to be 0%.
Consider `CN1C(=O)C(Nc2ccc(Cl)c(C(=O)O)c2)=C(c2ccc(Cl)cc2)C1=O` [SB-404290], for which the “%Inh” value was 28%.
On to `Cn1cncc1-c1ccc2ncnc(Nc3ccc(OCc4ccccc4)cc3)c2c1` [GW320571], for which the “%Inh” value is 0%.
For the compound `Cn1ccc2ncnc(Oc3cccc(C(=O)Nc4ccccc4)c3)c21`, the “%Inh” value is recorded as 2%.
Take `Fc1cc(Cl)ccc1Nc1ccnc2cc(I)ccc12` [GW551191]: the “%Inh” value is 0%.
Consider `COc1cc2ncnc(Nc3ccc4nc(-c5ccccc5)[nH]c4c3)c2cc1OC.Cl` [GW282450], for which the “%Inh” value was found to be 43%.
As for `COc1cccc(-c2cc(-c3c[nH]nc3-c3ccccn3)ccn2)c1` [GW680338], the “%Inh” value worked out at 17%.
For the compound `COc1ccc(CNC(=O)NC2CCN(c3ccnc(Nc4cc(OC)c(OC)c(OC)c4)n3)C2)cc1` (centres unmarked) [GSK1379748], the “%Inh” value was 21%.
